DT40 TDP1 no CPT: qHTS for Inhibitors of human tyrosyl-DNA phosphodiesterase 1 (TDP1): qHTS in cells in absence of CPT; DT40 Tdp1-/- hTDP1 cells, no CPT, ATP luminescence, 48 h; Potency, µM (highest dose often 46.2 µM), for the others: at the top dose activity change, negative = growth inhibition, usual class: inhibitors; actives 15% (n = 420,000); further: nearly all actives have a fitted effect of over 55% in size
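Chicken DT40 Tdp1-/- cells complemented with human TDP1, screened without camptothecin (DMSO vehicle only), 400 cells/well. Compounds pin-transferred, cells incubated at 37 °C for at least 48 hr. Growth read as ATP-dependent luminescence (CellTiter-Glo, 30 min at RT).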
RORgamma inh: inhibitors of mouse ROR gamma transcriptional activity; P51450; Drosophila S2 Gal4-RORgamma UAS-luciferase reporter, 20 h; Potency, µM (series often up to 53.6 µM), inactives show at the top dose activity change, negative = inhibition, actives largely listed as inhibitors; actives 5.4% (n = 310,000); further: nearly all actives have a fitted effect of over 60% in size
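Luminescence from a UAS-regulated Photinus luciferase reporter in stably transfected Drosophila Schneider cells is measured; decreased signal marks ROR gamma inhibition. Fusion expression is induced by 700 uM copper sulfate for 20 hr.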
TDP1 inh: TDP1 (human) enzyme inhibition | Potency, µM (titrated, usually from 130 µM), for inactives: at the top dose activity change, negative = inhibition, most hits filed as inhibitors | AID 485290 | actives 0.28% (n = 350,000) | recombinant TDP1, AlphaScreen DNA substrate cleavage; further: nearly all actives have a fitted effect of over 40% in size
Target sequence (Q9NUW8 whole entry, looked up): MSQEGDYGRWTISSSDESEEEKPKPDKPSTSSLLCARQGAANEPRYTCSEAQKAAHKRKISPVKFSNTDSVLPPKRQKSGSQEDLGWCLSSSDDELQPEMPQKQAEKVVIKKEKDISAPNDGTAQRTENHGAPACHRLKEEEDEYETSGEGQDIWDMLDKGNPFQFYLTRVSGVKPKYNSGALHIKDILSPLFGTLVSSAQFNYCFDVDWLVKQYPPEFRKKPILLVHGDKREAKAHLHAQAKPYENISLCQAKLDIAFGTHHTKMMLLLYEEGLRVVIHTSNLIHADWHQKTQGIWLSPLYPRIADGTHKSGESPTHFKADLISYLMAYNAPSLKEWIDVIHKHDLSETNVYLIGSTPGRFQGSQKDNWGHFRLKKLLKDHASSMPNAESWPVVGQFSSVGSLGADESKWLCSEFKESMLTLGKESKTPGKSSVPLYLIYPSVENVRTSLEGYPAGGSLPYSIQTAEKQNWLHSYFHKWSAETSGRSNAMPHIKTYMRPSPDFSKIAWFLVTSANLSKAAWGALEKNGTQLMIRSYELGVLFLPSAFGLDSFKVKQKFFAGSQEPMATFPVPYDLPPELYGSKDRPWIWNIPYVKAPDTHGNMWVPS
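Tdp1 1 nM final; 15 min RT w/ cpd; substrate 15 nM, 5 min; beads 10 ug/ml, 10 min; AlphaScreen read. Neg ctrl: no enzyme.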
DT40 TDP1 CPT: DT40-hTDP1 cell growth loss with CPT | actives 12% (n = 420,000) | Potency, µM (highest dose often 46.2 µM), for the others: at the highest dose activity change, negative = growth inhibition, actives largely listed as inhibitors | chicken DT40 Tdp1-/-;hTDP1 cells + 20 nM CPT, ATP luminescence, 48 h; further: nearly all actives have a fitted effect of over 55% in size
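Chicken DT40 Tdp1-/- cells stably complemented with human TDP1 were seeded at 400 cells/well in medium containing 20 nM camptothecin, exposed to pin-transferred compounds, and grown at 37 °C for at least 48 hr. Viability was read as ATP luminescence.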
Gal4-VP16 FLuc: counter-screen for ROR gamma inhibitors: Gal4-VP16 reporter; Drosophila S2 Gal4-VP16 UAS-luciferase, luminescence, 20 h; Potency, µM (series often up to 53.6 µM), for inactives: top-dose activity, negative = inhibition, hits mostly inhibitors; actives 3.5% (n = 310,000); AID 2546;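 further: Gal4-VP16 expression switched on by copper sulfate through the metallothionein promoter; nearly all actives have a fitted effect of over 50% in size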
* hit, by the source's call; ? = inconclusive; . = no result given; [ ] = dose if it differs, or a comment. Shown are actives, neighbours in structure and some others; about 19% of the full set was active somewhere. The call rests on the fitted dose curve; in most records, active means well fitted curve in the direction sought with a large enough effect; inconclusive means small, poorly fitted or top-dose-only effect, or another doubt; inactive means no such curve, though single readings can be large; an effect the other way counts as inactive or inconclusive. On the % scale 0 is the no-effect control and ±100 the full control effect; potency means the concentration at half of the fitted maximal effect.

SMILES	DT40 TDP1 no CPT	RORgamma inh	TDP1 inh	DT40 TDP1 CPT	Gal4-VP16 FLuc
CC(C)CC(=O)NC(=S)N(Cc1ccccc1)Cc1ccccc1	?	3.2µM*	5%	?	6.3µM*
CCOc1ccccc1-c1nnc(SCC(=O)NC2(C#N)CCCC2)o1	0%	.	0%[56.1 µM]	1%	.
CCOc1ccccc1NC(=S)N1CCN(c2nc(-c3cccc(OC)c3)cs2)CC1	?	4µM*	-5%	-17%	7.9µM*
CC(C)CCNC(=O)C1CCC(CNc2c(N3CCCC3)c(=O)c2=O)CC1 (configuration not stated)	-17%	-3%	-4%	-9%	1%
Cc1cc(C(=O)N=Nc2c(O)n(C(C)C)c3ccccc23)n[nH]1	18µM*	11µM*	3%	?	?
O=C(CN(Cc1ccco1)Cc1ccco1)Nc1cc(S(=O)(=O)N2CCCCC2)ccc1Cl	12µM*	.	1%[56.1 µM]	13µM*	.
C/C(=N\NC(=O)C1(C)CC1(Br)Br)c1ccc([N+](=O)[O-])cc1 (configuration not stated)	?	-16%	6%	16%	-4%
CCCCCn1c(C(C)NC(=O)CCC)nc2ccccc21 (configuration not stated)	18µM*	-21%	3%	12µM*	25%
c1ccc(-c2nccnc2-c2ccccc2)cc1	?	-8%	3%	9%	-4%
CN(C(=O)c1cccnc1)c1nc(-c2ccccc2)cs1	?	10%	2%	-3%	7%
COC(=O)C[C@@H]1C=C[C@@H](NS(=O)(=O)c2ccccc2OC)[C@@H](CO)O1	11%	.	.	3%	.
COc1ccc(N2CCN(CCNC(=O)Nc3ccc([N+](=O)[O-])cc3OC)CC2)cc1	23µM*	14%	.	29µM*	11%
Cn1c(=O)n(Cc2ccc(F)cc2)c(=O)c2c1nc1n2CCCN1Cc1ccccc1	23µM*	-5%	8%	?	?
Cc1ccnc(NS(=O)(=O)c2ccc(NC(=O)C3C4C=CC(C4)C3C(=O)O)cc2)n1 (configuration not stated)	21%	-9%	50µM*	-1%	-5%
Cc1ccc(CNC(=O)c2cc3c(-c4ccc(Cl)cc4)nn(C)c3s2)o1	?	6%	5%	?	-7%
CCOc1ccc(NC(=S)NNc2ccnc3cc(Cl)ccc23)cc1	13µM*	7%	5%	?	-8%
COc1cc(/C=C/C(=O)O)ccc1OS(=O)(=O)c1c(C)c(C)cc(C)c1C	8%	.	0%	-19%	.
Cc1ccc(NC(=O)CSc2nc3ccc(Nc4nc(N5CCOCC5)nc(N5CCOCC5)n4)cc3s2)cc1	18µM*	?	1%	?	1%
O=C(CCSCc1ccc(Cl)cc1)NCc1ccc(F)cc1Cl	?	.	-3%	?	.
COC(=O)c1cc(Nc2nc3ccccc3nc2NS(=O)(=O)c2ccc(C)cc2)ccc1Cl	6.5µM*	.	1%	18µM*	.
COc1ccc(-c2cc(C(F)(F)F)nc(SCC(=O)Nc3ccc(C(C)=O)cc3)n2)cc1	?	.	3%	21µM*	.
CCOc1ccccc1-n1c(CNc2ccc(F)cc2)nnc1SCC(=O)NCc1ccco1	-21%	?	0%[56.1 µM]	-28%	-19%
CCCCCN(C(=O)CCC(=O)OCc1ccc(C(C)C)cc1)c1c(N)n(CCCC)c(=O)[nH]c1=O	16µM*	.	-6%	23µM*	.
Cc1noc2ncnc(Nc3ccc(F)cc3)c12	-10%	.	.	0%	.
NC(=O)CSc1nc2ccccc2c(=O)n1CCc1ccccc1	?	?	.	-15%	-27%
SMILES	DT40 TDP1 no CPT	RORgamma inh	TDP1 inh	DT40 TDP1 CPT	Gal4-VP16 FLuc
COc1ccc(CNC(=O)Cc2csc3nc(-c4ccc(F)cc4)cn23)cc1	?	.	4%	21µM*	.
CCOc1ccccc1N1CSC2=C(C#N)C(c3c(OC)ccc4ccccc34)CC(=O)N2C1 (configuration not stated)	21µM*	?	4%	?	?
CC[C@H](NC(=O)/C=C/[C@H]1O[C@@H](n2cc(C)c(=O)[nH]c2=O)C[C@@H]1O)c1ccccc1	4%	.	.	4%	.
O=C(CNS(=O)(=O)c1ccccc1)N/N=C/c1ccc(O)cc1	-3%	2%	4%	2%	-2%
Cc1ccc(-c2c(C)sc(NC(=O)C3C4CCC(O4)C3C(=O)O)c2C(=O)OC(C)C)cc1 (configuration not stated)	-3%	10%	0%	?	-14%
Cc1ccc(NS(=O)(=O)c2cccc(C(=O)N3CCCCCC3)c2)cc1	21µM*	.	-11%	?	.
COc1ccccc1-c1nnc(NC(=O)C(C)SC2=NCCS2)s1 (configuration not stated)	?	13µM*	5%	21µM*	?
CN(C1CCCCC1)S(=O)(=O)c1ccc2c(c1)c(=O)c(C(=O)NCCc1ccc(Cl)cc1)cn2C	21µM*	.	-2%	?	.
O=c1[nH]c(-[n+]2ccccc2)c(/C=N/N=C(\[O-])c2ccccc2)s1	2%	-22%	-3%	14%	22%
Cc1onc(-c2ccc(Cl)cc2)c1-c1ccnn1S(=O)(=O)c1cccc(C(F)(F)F)c1	23µM*	?	-3%	?	5%
CC12CCC(C(=O)Nc3ccc(Br)cn3)(OC1=O)C2(C)C (configuration not stated)	-21%	24%	-1%	0%	1%
Cc1ccc(-c2csc3nc(C)n(-n4c(C)ccc4C)c(=O)c23)o1	21µM*	22%	11%	21µM*	?
N#Cc1nc(Nc2cccc(C(F)(F)F)c2)nc(NC2CCCC2)n1	.	.	1%	.	.
CCSc1nc2sc3c(c2c(=O)[nH]1)CC(C)(CC)OC3 (configuration not stated)	-11%	13%	1%	-22%	-16%
COCCn1c(CN2CC(C)CC(C)C2)nc2c1c(=O)n(C)c(=O)n2C (configuration not stated)	-7%	-11%	1%	-9%	1%
S=C(Nc1ccccc1Cl)NC1CCN(Cc2ccccc2)CC1	18µM*	-25%	-5%	21µM*	6%
COc1cccc(CN2C(=O)C(C)N(C(=O)c3c(F)cccc3F)c3ccccc32)c1 (configuration not stated)	10µM*	-1%	.	23µM*	-25%
CC(=O)c1cccc(-n2c(=O)c3c4c(sc3n(CC(=O)Nc3ccccc3F)c2=O)CN(C(C)=O)CC4)c1	2%	.	3%	37%	.
COc1ccc(-c2c(C)oc3c(CN4CCOCC4)c(O)ccc3c2=O)cc1	2%	-59%	.	-19%	-24%
COc1ccc(C2C3=C(CC(C)(C)CC3=O)Nc3n[nH]c(C)c32)cc1 (configuration not stated)	?	18%	6%	-10%	8%
N#CC1(c2ccc(NC(=O)c3ccccc3)cc2)CCCC1	.	1%	3%	.	3%
COC(=O)c1cn(-c2cccc(C)n2)cn1	5%	10%	1%	2%	7%
CCc1nnc(SCC(=O)Nc2ccc(N3CCOCC3)cc2)o1	?	1%	2%	-7%	14%
CCCCc1ccc(Nc2cc(C)nc(-n3nc(C)cc3C)n2)cc1	5.2µM*	.	8%	4.6µM*	.
Cc1ccc(-c2csc(N3CCC[C@@H]3C(=O)NCCn3c(-c4ccncc4)nc4ccccc43)n2)cc1	13µM*	-34%	.	?	?
Fc1ccc(-c2cc3nc(-c4ccccc4)cc(N4CCN(CCN5CCOCC5)CC4)n3n2)cc1	7.3µM*	-27%	4%	12µM*	-15%
O=C1C2CC=CCC2C(=O)N1CNc1ccccc1 (configuration not stated)	-17%	0%	.	0%	-7%

Source: PubChem BioAssay
